Experimental data as given in PubChem BioAssay (NCI).
About 83,000 compounds went through this panel and 20% of them were active in at least one assay; those are over-represented in the sample as a whole.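 Cell lines were cultured in 96-well plates, exposed to a single compound concentration, and assessed for percent growth 48 hours later.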 Unmarked numbers belong to inactive results. Calls of active or inactive are those of the source. How the source made its calls: active means growth percent below 10; inactive means the rest.

system: MDA-MB-468 breast; test: NCI-60 one-dose screen, 48 h (100 = growth as untreated, 0 = no growth, -100 = all killed); conditions: 10 µM unless noted

| SMILES | growth |
| --- | --- |
| COc1ccc(-c2nc3ccc4[nH]ncc4c3c3c2CCCC3)cc1B(O)O | 31.5% |
| CCOC(=O)c1c(C)nc2c(c1N)/C(=C/c1ccccn1)C(=O)N2Cc1ccccc1 | -49.5% (active) |
| COc1cc2c(c(OC)c1OC)-c1ccc(SC)c(=O)cc1[C@@H](NC1OC(CO)C(O)C(O)C1O)CC2 (stereo partly drawn) | 23.6% |
